High-throughput results from PubChem BioAssay.
Most compounds without a hit are left out; they make up all but 4.7% or so of the library.
tim23-1 inh – tim23-1 yeast growth inhibition. 1.3% of 330,000 active. S. cerevisiae tim23-1 growth, BacTiter-Glo luminescence, 24 h. AID 463212. inhibition, % at 20 µM;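 active means growth inhibition of the mutant yeast at or above 50%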;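 further: temperature-sensitive mutant grown at 25 °C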
SKKanGAS inh – inhibitors of SKKanGAS S. pyogenes growth in kanamycin (SK-promoter or general growth effect); BacTiter-Glo, 6 h; inhibition, % at 7.5 µM; 1.3% of 300,000 active;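 active means mean replicate score, as percent of positive control median, at least 50; inconclusive means mean below 50 but one replicate at or above 50; inactive means mean and every replicate below 50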;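 further: strain carries kanamycin resistance gene driven by streptokinase promoter and grows in 40 µg/ml kanamycin; loss of luminescence reflects streptokinase promoter inhibition or plain growth inhibition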
ATG4B inhibitor – ATG4B (human) cysteine protease inhibition. ATG4B cleavage of LC3-PLA2, NBD-HPC fluorescence, 1 h. AID 504462. 0.51% of 340,000 active. Q9Y4P1. inhibition, % at 8.33 µM; in the data active means inhibition above about 40%
Target sequence (Q9Y4P1 whole entry, looked up): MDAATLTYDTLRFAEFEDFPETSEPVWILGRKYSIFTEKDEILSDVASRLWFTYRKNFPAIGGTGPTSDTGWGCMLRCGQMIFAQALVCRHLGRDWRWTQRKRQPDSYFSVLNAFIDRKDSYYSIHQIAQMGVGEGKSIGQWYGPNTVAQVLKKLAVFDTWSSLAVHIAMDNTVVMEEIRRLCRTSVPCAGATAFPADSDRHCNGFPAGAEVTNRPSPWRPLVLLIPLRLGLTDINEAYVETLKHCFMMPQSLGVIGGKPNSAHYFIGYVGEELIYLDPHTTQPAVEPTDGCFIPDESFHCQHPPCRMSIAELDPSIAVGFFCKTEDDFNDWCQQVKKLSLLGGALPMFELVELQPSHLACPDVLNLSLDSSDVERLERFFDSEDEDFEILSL
TIM10 inh – inhibits growth of TIM10 yeast strain | S. cerevisiae TIM10 strain growth, BacTiter-Glo luminescence, 24 h | AID 463195 | inhibition, % at 10 µM | 1.4% of 330,000 active;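 active means inhibition of 40% or more at the single tested concentration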;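 further: wild-type TIM10 isogenic control strain grown at permissive 25 °C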
tim10-1 inh – inhibits growth of tim10-1 mutant yeast; 2.2% of 330,000 active; inhibition, % at 20 µM; S. cerevisiae tim10-1 ts strain growth, BacTiter-Glo, 24 h;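 active means inhibition of at least 40%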;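 further: mutant grown at 25 °C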
PfHsp90 set2 – reduces growth (ATP signal) of yeast expressing P. falciparum Hsp90; S. cerevisiae expressing PfHsp90, BacTiter-Glo ATP, 48 h; yeast lacking PDR1 and PDR3 efflux regulators; inhibition, % at 9.4 µM; 0.32% of 310,000 active;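 active means every replicate shows inhibition above about 80%, whatever the replicate mean, limit read from the data; inconclusive means mean inhibition reaches the set limit but some replicate falls short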
tim10-1 conf – tim10-1 yeast growth inhibition, confirmed | shares compounds with tim10-1 inh | S. cerevisiae tim10-1 ts strain growth, BacTiter-Glo, 24 h | inhibition, % at 20 µM | 56% of 7,400 active | AID 463213;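 active means inhibition of yeast growth at or above a set limit in either of two repeat tests at 20 µM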;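 further: tim10-1 mutant grown at permissive 25 °C to find synthetic lethal compounds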
Numbers stand for hits; i = inactive; ? = inconclusive; nt = no result shown; ! = a repeat was not active.

SMILES	tim23-1 inh	SKKanGAS inh	ATG4B inhibitor	TIM10 inh	tim10-1 inh	PfHsp90 set2	tim10-1 conf
O=C(Nc1ccccc1N1CCN(C(=O)c2ccc(Cl)cc2)CC1)c1ccc([N+](=O)[O-])o1	i	79	i	i	44	i	i
O=C(O)C(F)=C(c1ccccc1)c1ccccc1	i	i	i	i	i	i	nt
Cc1c(C)c2ccc(Oc3ccc([N+](=O)[O-])cc3C(F)(F)F)c(C)c2oc1=O	i	i	i	i	40.3	i	i
S=c1nc(C2CCCCC2)n(-c2ccccc2)[nH]1	i	i	i	i	44	i	i
CC(C)(C)c1ccc(COn2c(=O)c(-c3ccco3)[n+]([O-])c3ccccc32)cc1	i	i	i	i	50	i	i
Cc1csc(N/N=C/c2ccc(O)c([N+](=O)[O-])c2)n1	i	i	i	i	50.5	nt	33.0
CC(=O)c1ccc2noc(-c3ccccc3)c2c1	i	i	i	i	i	i	nt
N/C(=N\OC(=O)CCCc1ccccc1)c1ccccc1Cl	i	i	i	i	50	i	59
O=C(NCc1cccc(Cl)c1)c1ccncc1	i	i	i	i	i	i	nt
Cc1cc(C(C)(C)C)ccc1OCCCCN1CCCC1	i	i	i	i	i	i	nt
CC(C)CCn1c(SCC(=O)Nc2ccccc2C(F)(F)F)nc2nccnc2c1=O	i	i	i	i	i	i	nt
Cn1c(CSc2nnc(SCc3ccccc3)s2)nc2ccccc21	i	i	i	i	56	i	42
O=C(C1CCN(C2CC(=O)N(c3cccc(Cl)c3)C2=O)CC1)N1CCCC1 (stereo not given)	i	i	i	i	55	106	47
O=C(NC1CCC(=O)N(CCSc2ccccc2)CC1)OCc1ccccc1 (stereo not given)	i	i	i	i	48.2	i	i
Cc1ccc([N+](=O)[O-])c(OCCN2C(=O)NC(C)(C)C2=O)c1	i	i	i	i	i	i	nt
COc1ccccc1NS(=O)(=O)c1cc(-c2cnc(C3CC3)o2)ccc1C	i	i	i	i	45	i	i
O=S(=O)(Nc1ccccc1)c1ccc(-c2cnc(C3CC3)o2)cc1	i	i	i	i	46	i	i
COC(=O)c1ccccc1NC(=O)CSc1nc(O)cc(=O)n1C1CCCC1	i	i	i	i	45.7	i	i
Cc1cccc(/C=C2\Sc3ccc(C(=O)N4CCOCC4)cc3N(C)C2=O)c1	i	i	i	i	i	i	nt
O=C1OCCN1C(=O)[C@H]1[C@H](c2ccc(F)cc2)C(c2ccc(F)cc2)=NN1c1ccccc1	i	i	i	i	i	i	nt
CCCc1cc(C(=O)NNC(=S)NCc2ccccc2)cs1	i	i	i	i	44	i	i
CSc1nsc(/C=C/Nc2ccc(O)cc2C)c1C#N	i	i	i	i	46.5	i	i
CCOC(=O)c1oc2ccc(OC)cc2c1NC(=O)CN1CCN(C)CC1	i	i	i	i	i	nt	nt
COc1ccc(-c2oc3c4c(cc(OC)c3c(=O)c2CC=C(C)C)OC(C)(C)C=C4)c(OC)c1	i	i	nt	i	i	nt	nt
COc1cc(/C=C/c2ccc3cccc([N+](=O)[O-])c3n2)ccc1OCC(=O)O	i	i	i	i	i	i	nt
SMILES	tim23-1 inh	SKKanGAS inh	ATG4B inhibitor	TIM10 inh	tim10-1 inh	PfHsp90 set2	tim10-1 conf
COc1ccc(-c2cc(C3CCN(Cc4cccc(C(F)(F)F)c4)CC3)[nH]n2)cc1	i	?	i	i	i	i	nt
O=C(NCCCn1ccnc1)C1CCN(S(=O)(=O)c2ccc(F)cc2)CC1	i	i	i	i	i	i	nt
Cc1cc(-n2nc(C)cc2C)nc(NS(=O)(=O)c2ccccc2)n1	i	nt	i	i	i	i	nt
Cc1nn(-c2nnc(NCc3ccccc3)nn2)c(C)c1Br	i	i	i	i	48.7	i	i
CC(=O)c1c(O)c2ccccc2n(C)c1=O	i	i	i	i	i	i	nt
CC(=O)Nc1nc2c(s1)CCc1ccccc1-2	i	i	i	i	i	i	nt
C#CCOCCOCCOCCNc1nc(N2CCN(C(=O)[C@H]([C@@H](C)CC)n3cc([C@@H](N)Cc4ccc(O)cc4)nn3)CC2)nc(N2CCN(C(=O)[C@H](Cc3cc4ccccc4[nH]3)n3cc([C@@H](N)CC(C)C)nn3)CC2)n1	i	nt	i	i	i	i	nt
CC[C@]12c3[nH]c4ccc(Cl)cc4c3CCN1C(=O)[C@@H](CC(=O)NCCc1ccccn1)C[C@@H]2C(=O)N1CCN(C(=O)c2ccco2)CC1	i	nt	i	i	i	i	nt
COc1ccc(NC(=O)CCS(=O)(=O)c2ccc(OC)cc2)cc1	i	i	i	i	i	i	nt
O=C(NC(=S)Nc1ccc(O)cc1)c1cncc(Br)c1	i	i	i	i	i	i	nt
Brc1cc(Br)c2ncnc(N3CCCCC3)c2c1	i	i	i	i	46	i	i
O=C(Cc1ccc(F)cc1)Nc1ccc(F)c([N+](=O)[O-])c1	i	i	i	i	i	i	nt
COc1cccc(NC(=O)CN(C)C(=O)Cn2cnc3ccccc3c2=O)c1	i	i	i	i	i	i	nt
COc1ccc(OC)c(NC(=O)c2ccc(Cl)cc2)c1	i	i	i	i	i	i	nt
CC1(C)CC(=O)C2=C(C1)N(c1cccnc1)C(N)=C(C#N)C2c1cccs1 (stereo not given)	i	i	i	i	40.3	i	33.5
CNC(=O)c1ccsc1NC(=O)c1ccc(Cl)s1	i	i	i	i	43.7	i	31.9
O=C(CSc1nc2ccccc2[nH]1)N=Nc1c(O)[nH]c2ccccc12	i	i	i	i	i	i	nt
COC(C/C=C/C(=O)COCc1ccccc1)OC	i	i	i	i	46	i	41
C=CCc1ccc(O)c(-c2cc(CC=C)ccc2O)c1	i	i	i	i	43.0	i	44.5
CCn1c(SC/C=C/c2ccccc2)nnc1-c1cccs1	i	i	i	i	i	nt	nt
CCC1C/C(=C\c2cc(OC)c(OC)cc2OC)C(=O)/C(=C/c2cc(OC)c(OC)cc2OC)C1 (stereo not given)	nt	i	i	nt	nt	i	nt
CCn1ncc(/C=C/C(=O)c2ccccc2)c1C	i	i	i	i	45.6	i	i
CN1CC(c2ccc(C#N)cc2)C2(COc3ccccc3C2=O)C12C(=O)Nc1ccccc12 (stereo not given)	i	i	i	i	40	i	40
CCCCc1ccc(NS(=O)(=O)c2cccs2)cc1	i	i	i	i	40.6	nt	i
COc1ccc(NC(=O)C2CCN(c3cc(C)nc(-c4ccccc4)n3)CC2)cc1	i	i	i	i	43	i	i
CN1/C(=C\C(=O)COC(=O)CN2C(=O)C3CC=CCC3C2=O)C(C)(C)c2ccccc21 (stereo not given)	i	i	i	i	42	i	i
CCCCOC(=O)c1ccc(NC(C)=O)cc1	i	i	i	i	i	i	nt
c1ccc(-c2ccccc2-c2nc(-c3cccnc3)no2)cc1	i	i	i	i	44.8	i	i
C=CCOC(=O)C1=C(C)N=C2SCCC(=O)N2C1/C=C/c1ccccc1 (stereo not given)	i	i	i	i	42.2	nt	i
Cc1ccc(C)c(S(=O)(=O)N2CCN(C(=O)c3ccc(N4CCCC4)c([N+](=O)[O-])c3)CC2)c1	i	i	i	i	i	i	nt
